± gives the standard deviation of the averaged measurements.
How the values were obtained:
DLD1 [1] = experiment: cell viability (CellTiter-Glo) relative to plate median (fraction of plate median); higher = more viable cells; conditions: 5 µM; treatment time 24 h; reporter: 7TFP
How it was run: (§1)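 Colorectal cancer cell lines stably transduced with lentiviral TCF/Wnt firefly luciferase reporters (7TFP or TCF4/Wnt) were seeded in 384-well plates. 24 h later they received library compounds at a final 5 µM for 24 h. Parallel plates were read for firefly luciferase or CellTiterGlo luminescence on a Tecan F500 reader. Each well's signal was normalised to the plate median (webcellHTS2, additive, no log transformation), and the mean of two independent replicates is reported.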

HCT116 = experiment: as above; conditions: 5 µM; treatment time 24 h; reporter: TCF4/Wnt
How it was run: as §1

SW480 [2] = experiment: as above; conditions: 5 µM; treatment time 24 h; reporter: 7TFP
How it was run: as §1

DLD1 [3] = experiment: TCF/Wnt firefly luciferase reporter signal relative to plate median (fraction of plate median); higher = higher Wnt reporter signal; conditions: 5 µM; treatment time 24 h; reporter: 7TFP
How it was run: as §1

SW480 [4] = experiment: as above; conditions: 5 µM; treatment time 24 h; reporter: 7TFP
How it was run: as §1

| Structure (SMILES) | cell viability (DLD1 [1]) | cell viability (HCT116) | cell viability (SW480 [2]) | TCF/Wnt firefly luciferase reporter signal (DLD1 [3]) | TCF/Wnt firefly luciferase reporter signal (SW480 [4]) |
| --- | --- | --- | --- | --- | --- |
| Cc1ccc(C(C)C)cc2c(C)ccc1-2 | 1.04 ± 0.057 | 1.085 ± 0.0071 | 1.06 ± 0.014 | 1 ± 0.14 | 0.894 ± 0.16 |
| CCN1CCCC1CNC(=O)c1cc(S(N)(=O)=O)ccc1OC (stereo not given) | 0.985 ± 0.064 | 0.954 ± 0.023 | 1.02 ± 0.071 | 1.06 ± 0.22 | 0.959 ± 0.072 |
| O=C1c2ccccc2C(=O)c2c(Cl)cccc21 [Chloro-Anthraquinone] | 1.01 ± 0.027 | 0.993 ± 0.024 | 0.974 ± 0.017 | 1.03 ± 0.16 | 0.944 ± 0.14 |
| C/C=C(\C)C(=O)[C@@H](C)/C=C(\C)[C@H]1O[C@@](O)([C@@](O)(CC)C(=O)N[C@@H]2C(=O)N3NCCC[C@@H]3C(=O)N(O)[C@@H](C)C(=O)N(C)[C@H](C)C(=O)N3NCCC[C@H]3C(=O)N[C@H]([C@H](C)O)C(=O)O[C@H]2C(C)C)CC[C@@H]1C | 0.983 ± 0.053 | 1.01 ± 0.17 | 1.08 | 1.01 ± 0.065 | 1.06 ± 0.035 |
| O=C(OOC(=O)c1ccccc1)c1ccccc1 | 1.015 ± 0.0071 | 1.12 ± 0.16 | 0.998 ± 0.031 | 0.96 ± 0.071 | 1.03 ± 0.053 |
| OCC(O)C(O)C(O)C(O)C(O)CO (stereo not given) | 1.05 ± 0.042 | 1.035 ± 0.0071 | 0.986 ± 0.049 | 0.9515 ± 0.005 | 1.02 ± 0.091 |
| CC1=C(/C=C/C(C)=C/C=C/C(C)=C/C=C/C=C(C)/C=C/C=C(C)/C=C/C2=C(C)CCCC2(C)C)C(C)(C)CCC1 [beta-CAROTENE] | 0.966 ± 0.0042 | 1 ± 0.064 | 0.984 ± 0.0014 | 0.932 ± 0.018 | 0.983 ± 0.052 |
| CC=CC1=C(C(=O)O)N2C(=O)[C@@H](NC(=O)[C@H](N)c3ccc(O)cc3)[C@H]2SC1 | 0.992 ± 0.012 | 1.03 ± 0.06 | 0.983 ± 0.039 | 1.09 ± 0.099 | 1.17 ± 0.064 |
| Cc1cc(O)c2c(c1O)C(=O)c1c(O)cc(C)c(O)c1C2=O | 0.979 ± 0.019 | 0.968 ± 0.1 | 0.986 ± 0.063 | 0.964 ± 0.039 | 1.01 ± 0.014 |
| Oc1cc2c(cc1O)C(c1ccccc1)CNCC2 (stereo not given) | 0.981 ± 0.019 | 0.944 ± 0.05 | 0.934 ± 0.025 | 1.08 ± 0.05 | 1.05 ± 0.064 |
| COc1ccc([C@@H](C)C(=O)c2ccc(O)cc2O)cc1 | 1.04 ± 0.098 | 1.09 ± 0.071 | 1.025 ± 0.0071 | 1.02 ± 0.071 | 1.07 ± 0.1 |
| CC1(C)S[C@@H]2[C@H](N3C(=O)[C@@H](c4ccccc4)NC3(C)C)C(=O)N2[C@H]1C(=O)O | 1.05 ± 0.079 | 1.055 ± 0.0071 | 1.08 ± 0.071 | 1.15 ± 0.042 | 1.09 ± 0.014 |
| CCOc1ccc2c(c1)C(C)=CC(C)(C)N2 | 1 ± 0.071 | 0.91 ± 0.09 | 1.01 ± 0.035 | 0.775 ± 0.12 | 0.899 ± 0.056 |
| CC1CC2C3CCC4=CC(=O)C=CC4(C)C3(F)C(O)CC2(C)C1C(=O)CO (stereo not given) | 0.954 ± 0.033 | 0.895 ± 0.043 | 0.939 ± 0.026 | 1.05 | 1.04 ± 0.057 |
| CCC(=O)OCC(=O)[C@@]1(OC(=O)CC)[C@@H](C)C[C@H]2[C@@H]3CCC4=CC(=O)C=C[C@]4(C)[C@@]3(Cl)[C@@H](O)C[C@@]21C | 0.958 ± 0.0057 | 0.982 ± 0.11 | 1.01 | 0.94 ± 0.044 | 0.941 ± 0.018 |
| NS(=O)(=O)c1cc2c(cc1Cl)NCNS2(=O)=O | 0.988 ± 0.1 | 1.02 | 1.04 ± 0.042 | 1.15 ± 0.071 | 1.1 ± 0.028 |
| CCOc1ccc(C(=O)c2ccc(O)c(O)c2O)cc1 | 0.928 ± 0.13 | 0.97 ± 0.18 | 1 ± 0.052 | 0.964 ± 0.093 | 1.1 ± 0.071 |
| O=c1ccc2cc(O)c(O)cc2o1 | 1.03 ± 0.19 | 1.13 ± 0.028 | 1.04 ± 0.014 | 0.994 ± 0.066 | 0.893 ± 0.015 |
| OCCN1CCN(CCCN2c3ccccc3Sc3ccc(C(F)(F)F)cc32)CC1 | 0.902 ± 0.082 | 0.973 ± 0.019 | 1.05 ± 0.09 | 0.927 ± 0.12 | 1.04 ± 0.1 |
| COc1ccccc1N1CCN(CCCNc2cc(=O)n(C)c(=O)n2C)CC1 | 0.938 ± 0.037 | 0.885 ± 0.018 | 0.93 ± 0.025 | 1.03 ± 0.05 | 0.953 ± 0.081 |
| COc1ccc(CN(CCN(C)C)c2ncccn2)cc1 | 0.994 ± 0.0057 | 0.969 ± 0.086 | 1 ± 0.055 | 0.9635 ± 0.00071 | 0.931 ± 0.021 |
| CC1(C)C(=O)C=CC2(C)C1C=CC1(C)C2CCC2(C)C(c3ccoc3)OC(=O)C3OC312 (stereo not given) | 1.07 ± 0.042 | 1.1 ± 0.13 | 1.05 | 1.01 ± 0.1 | 0.964 ± 0.094 |
| COC(=O)[C@@H]1OC(=O)C2OC23[C@@]1(C)CCC1[C@@]2(C)CCC(=O)C(C)(C)C2C[C@@H](OC(C)=O)[C@]13C (stereo not given in full) | 0.993 ± 0.011 | 1.07 ± 0.078 | 1.01 ± 0.017 | 0.86 ± 0.037 | 1.03 ± 0.046 |
| O=C1OCCN1/N=C/c1ccc([N+](=O)[O-])o1 | 0.984 ± 0.023 | 1.05 ± 0.028 | 0.999 ± 0.0014 | 1.1 ± 0.078 | 1.05 ± 0.078 |
| C/C=C/CCC(=O)c1c(C)c(O)c(O)c(C)c1O [Sohirnone C] | 1.11 ± 0.05 | 0.995 ± 0.035 | 1.05 ± 0.057 | 1.07 ± 0.014 | 1.08 ± 0.071 |
| C[C@H]1[C@@H](O)O[C@@H]2O[C@@]3(C)CC[C@H]4[C@H](C)CC[C@@H]1[C@@]24OO3 | 1.05 ± 0.09 | 0.746 ± 0.12 | 1.24 ± 0.05 | 0.761 ± 0.2 | 1.01 ± 0.052 |
| Cc1cc(C(C)(C)C)c(O)c(C)c1CC1=NCCN1 | 0.977 ± 0.047 | 0.895 ± 0.016 | 0.972 ± 0.035 | 1.15 ± 0.13 | 1.065 ± 0.0071 |
| O=C(O)C1(C(=O)O)CCC1.[NH2-].[NH2-].[Pt+2] | 1.02 ± 0.059 | 1.08 ± 0.15 | 0.97 ± 0.028 | 1.15 ± 0.099 | 1 ± 0.039 |
| CC(C)c1ncc(Cc2ccccc2)[nH]c1=O [Phevalin] | 1.14 ± 0.22 | 1.07 ± 0.014 | 1.004 ± 0.0078 | 0.982 ± 0.019 | 0.922 ± 0.12 |

From the supplement of paper PMC6522484
